According to the supplement of paper PMC8975748:
Structures can show the parent of a compound that is named as a salt. ± gives the standard deviation of the averaged measurements.

What was measured:
[1] = test system: Saccharomyces cerevisiae BY4741 SeMeCo community; test: mean cell size (pixel area) (pixels); higher = larger cells; conditions: 10 µM; 24 h; SM minimal medium
Outline: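 Harmony analysis of automated confocal images of paraformaldehyde-fixed yeast gave the mean cell pixel area per well. The yeast was a Saccharomyces cerevisiae BY4741 community carrying four plasmids, each with a fluorescent marker and each complementing one auxotrophy, incubated for 24 h in SM medium containing drug at a final 10 µM in 384-well plates. Results are averaged over 3 replicates. Same SeMeCo high-content imaging drug screen: Selleck FDA-approved drugs at 10 µM, 24 h in SM medium, 384-well plates, 3 replicates.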

[2] = test system: Saccharomyces cerevisiae BY4741 SeMeCo community; test: z-score of prototroph abundance vs DMSO median; higher = larger share of this subpopulation than in DMSO controls; conditions: 10 µM; 24 h; SM minimal medium; subpopulation (auxotrophy): Prototroph
Outline: (§1)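 Four plasmids, each restoring a single auxotrophy and encoding a distinct fluorescent protein, were carried by a Saccharomyces cerevisiae BY4741 community. After overnight growth to OD600 1.0 and dilution to 0.3, 70 µl per well was grown for 24 h in minimal SM medium on 384-well plates acoustically predosed with library drugs at 10 µM final. Following paraformaldehyde fixation, automated confocal microscopy was used, with single-auxotroph fluorescent strains defining thresholds and autofluorescence correction. Subpopulation abundance was then scored as a z-score against the vehicle-well median.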

[3] = test system: Saccharomyces cerevisiae BY4741 SeMeCo community; test: z-score of subpopulation abundance vs DMSO median, subpopulation auxotrophic for M; higher = larger share of this subpopulation than in DMSO controls; conditions: 10 µM; 24 h; SM minimal medium; subpopulation (auxotrophy): M
Outline: as §1

[4] = test system: Saccharomyces cerevisiae BY4741 SeMeCo community; test: z-score of subpopulation abundance vs DMSO median, subpopulation auxotrophic for L; higher = larger share of this subpopulation than in DMSO controls; conditions: 10 µM; 24 h; SM minimal medium; subpopulation (auxotrophy): L
Outline: as §1

[5] = test system: Saccharomyces cerevisiae BY4741 SeMeCo community; test: z-score of subpopulation abundance vs DMSO median, subpopulation auxotrophic for U; higher = larger share of this subpopulation than in DMSO controls; conditions: 10 µM; 24 h; SM minimal medium; subpopulation (auxotrophy): U
Outline: as §1

[6] = test system: Saccharomyces cerevisiae BY4741 SeMeCo community; test: z-score of subpopulation abundance vs DMSO median, subpopulation auxotrophic for LU; higher = larger share of this subpopulation than in DMSO controls; conditions: 10 µM; 24 h; SM minimal medium; subpopulation (auxotrophy): LU
Outline: as §1

[7] = test system: Saccharomyces cerevisiae BY4741 SeMeCo community; test: z-score of subpopulation abundance vs DMSO median, subpopulation auxotrophic for LM; higher = larger share of this subpopulation than in DMSO controls; conditions: 10 µM; 24 h; SM minimal medium; subpopulation (auxotrophy): LM
Outline: as §1

[8] = test system: Saccharomyces cerevisiae BY4741 SeMeCo community; test: z-score of subpopulation abundance vs DMSO median, subpopulation auxotrophic for HM; higher = larger share of this subpopulation than in DMSO controls; conditions: 10 µM; 24 h; SM minimal medium; subpopulation (auxotrophy): HM
Outline: as §1

[9] = test system: Saccharomyces cerevisiae BY4741 SeMeCo community; test: z-score of subpopulation abundance vs DMSO median, subpopulation auxotrophic for HU; higher = larger share of this subpopulation than in DMSO controls; conditions: 10 µM; 24 h; SM minimal medium; subpopulation (auxotrophy): HU
Outline: as §1

[10] = test system: Saccharomyces cerevisiae BY4741 SeMeCo community; test: z-score of subpopulation abundance vs DMSO median, subpopulation auxotrophic for UM; higher = larger share of this subpopulation than in DMSO controls; conditions: 10 µM; 24 h; SM minimal medium; subpopulation (auxotrophy): UM
Outline: as §1

[11] = test system: Saccharomyces cerevisiae BY4741 SeMeCo community; test: z-score of subpopulation abundance vs DMSO median, subpopulation auxotrophic for HL; higher = larger share of this subpopulation than in DMSO controls; conditions: 10 µM; 24 h; SM minimal medium; subpopulation (auxotrophy): HL
Outline: as §1

[12] = test system: Saccharomyces cerevisiae BY4741 SeMeCo community; test: z-score of subpopulation abundance vs DMSO median, subpopulation auxotrophic for HLU; higher = larger share of this subpopulation than in DMSO controls; conditions: 10 µM; 24 h; SM minimal medium; subpopulation (auxotrophy): HLU
Outline: as §1

[13] = test system: Saccharomyces cerevisiae BY4741 SeMeCo community; test: z-score of subpopulation abundance vs DMSO median, subpopulation auxotrophic for HLM; higher = larger share of this subpopulation than in DMSO controls; conditions: 10 µM; 24 h; SM minimal medium; subpopulation (auxotrophy): HLM
Outline: as §1

[14] = test system: Saccharomyces cerevisiae BY4741 SeMeCo community; test: z-score of subpopulation abundance vs DMSO median, subpopulation auxotrophic for HUM; higher = larger share of this subpopulation than in DMSO controls; conditions: 10 µM; 24 h; SM minimal medium; subpopulation (auxotrophy): HUM
Outline: as §1

[15] = test system: Saccharomyces cerevisiae BY4741 SeMeCo community; test: z-score of subpopulation abundance vs DMSO median, subpopulation auxotrophic for LUM; higher = larger share of this subpopulation than in DMSO controls; conditions: 10 µM; 24 h; SM minimal medium; subpopulation (auxotrophy): LUM
Outline: as §1

[16] = test system: Saccharomyces cerevisiae BY4741 SeMeCo community; test: z-score of subpopulation abundance vs DMSO median, subpopulation auxotrophic for HLUM; higher = larger share of this subpopulation than in DMSO controls; conditions: 10 µM; 24 h; SM minimal medium; subpopulation (auxotrophy): HLUM
Outline: as §1

[17] = test system: Saccharomyces cerevisiae BY4741 SeMeCo community; test: z-score of subpopulation abundance vs DMSO median, subpopulation auxotrophic for H; higher = larger share of this subpopulation than in DMSO controls; conditions: 10 µM; 24 h; SM minimal medium; subpopulation (auxotrophy): H
Outline: as §1

Compound	mean cell size [1]	z-score of prototroph abundance [2]	z-score of subpopulation abundance [3]	z-score of subpopulation abundance [4]	z-score of subpopulation abundance [5]	z-score of subpopulation abundance [6]	z-score of subpopulation abundance [7]	z-score of subpopulation abundance [8]	z-score of subpopulation abundance [9]	z-score of subpopulation abundance [10]	z-score of subpopulation abundance [11]	z-score of subpopulation abundance [12]	z-score of subpopulation abundance [13]	z-score of subpopulation abundance [14]	z-score of subpopulation abundance [15]	z-score of subpopulation abundance [16]	z-score of subpopulation abundance [17]
Nc1ccc(S(=O)(=O)Nc2cnc3ccccc3n2)cc1 [Sulfaquinoxaline sodium]	12 ± 0.22	-0.68	1.16	-1.08	1.01	0.22	0.34	0.61	1.05	1.56	-0.29	0.31	-0.05	0.79	0.81	-0.23	–
Nc1ccc2cc3ccc(N)cc3nc2c1 [Proflavine Hemisulfate]	12.06 ± 0.0063	5.49	6.69	-8.37	-8.08	-9.25	-5.03	6.84	-6.91	-8.07	-4.25	-4.5	-2.37	-4.39	-5.16	-2.15	5.37
C[C@@H](O)[C@H]1C(=O)N2C(C(=O)OCOC(=O)C(C)(C)C)=C(SC3CN(C4=NCCS4)C3)[C@H](C)[C@H]12 [Tebipenem Pivoxil]	12.4 ± 0.16	0.66	-0.17	0	0.02	-0.6	0.18	-0.9	-0.03	-0.27	-0.41	-0.99	-0.55	-0.67	0.09	-0.74	-0.29
C[C@H]1NCc2cc(-c3ccc4c(=O)c(C(=O)O)cn(C5CC5)c4c3OC(F)F)ccc21 [Garenoxacin]	12.34 ± 0.078	-0.68	0.86	-0.44	0.6	-0.05	0.15	0.28	0.7	-0.07	0.46	0.74	0.1	0.84	0.75	-0.08	-0.22
CCCCCCCCCCCC(=O)O [Lauric Acid]	12.2 ± 0.16	0.84	-1.03	-0.6	0.57	-0.2	-0.8	-0.82	-0.42	0.3	-1.05	-0.82	-1.21	-0.04	-0.68	-0.48	-1.48
CNCC[C@H](Oc1cccc2ccccc12)c1cccs1 [Duloxetine]	12.3 ± 0.34	0.49	0.27	-1.31	-0.4	-0.71	-0.49	0.1	-0.4	-0.39	-1.33	-1.41	-0.37	0.24	-0.47	-0.23	-0.81
COc1ccc2cc3[n+](cc2c1OC)CCc1cc2c(cc1-3)OCO2 [Berberine chloride]	12.5 ± 0.26	-0.22	0.33	0.44	-0.13	-0.32	0.14	-0.15	-0.79	-0.09	0.31	0.27	-0.32	-0.38	-0.34	-0.12	–
C=CCc1ccc(O)c(-c2ccc(O)c(CC=C)c2)c1 [Honokiol]	12.6 ± 0.22	1.92	-0.54	-0.29	-1.32	-1.84	-0.63	-0.9	-1.64	-1.43	-0.44	-1.04	-0.37	-1.19	-1.08	-0.84	-1.34
CC[C@H]1OC(=O)[C@H](C)[C@@H](O[C@H]2C[C@@](C)(OC)[C@@H](O)[C@H](C)O2)[C@H](C)[C@@H](O[C@@H]2O[C@H](C)C[C@H](N(C)C)[C@H]2O)[C@](C)(O)C[C@@H](C)C(=O)[C@H](C)[C@@H](O)[C@]1(C)O [Erythromycin thiocyanate]	12.1 ± 0.14	0.64	0.78	-0.64	0.41	-0.22	0.36	0.23	-0.7	0.06	-0.71	-0.56	-0.68	-0.41	-0.09	0	-1.72
CC(=O)OC(C)C[N+](C)(C)C (stereo not drawn) [Methacholine chloride]	12.5 ± 0.13	-0.97	0	0.65	0.32	1.46	0.88	0.64	0.67	0.68	0.45	0.55	0.76	0.26	0.92	0.95	0.16
CO/N=C(/C(=O)N[C@@H]1C(=O)N2C(C(=O)OCOC(=O)C(C)(C)C)=C(C)CS[C@H]12)c1csc(N)n1 [Cefetamet pivoxil hydrochloride]	12.46 ± 0.1	-1.5	0.7	0.83	0.3	0.94	0.52	1.3	0.78	0.64	1.33	1.65	1.15	0.8	1.09	0.63	1.26
CCC1(c2ccccc2)C(=O)NCNC1=O [Primidone]	12.6 ± 0.23	0.08	0.8	-0.17	-0.16	-0.48	-0.37	0.36	0.35	0.54	-0.36	-0.29	0.29	0.42	0.18	0.15	-0.52
CCc1nc(N)nc(N)c1-c1ccc(Cl)cc1 [Pyrimethamine]	12.3 ± 0.38	0.23	-0.13	-0.63	-0.01	-0.16	0.19	-0.27	-0.29	-0.1	–	0	-0.3	0.42	0.49	-0.2	-0.47
